Source: the supplement of paper PMC6555819

Legend:
Test in all cases: PBM binding z-score (relative to random genomic background probes); higher = stronger binding; sequences stand for … in GC…GCGATTGACAGCGTAGAATGAAGG
[1] = test system: FXR:RXRa (NR concentration 270 nM, RXRa partner concentration 90 nM)
Procedure, shortened: (§1)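 The probes on custom Agilent 4×180K protein-binding microarrays were double-stranded, with 34-nt variable regions bearing direct-repeat seeds, single-nucleotide variants, half-site ablations and random human genomic background sequences. Incubation lasted 1 h with ligand-free nuclear receptor dimers in PBS pH 7.4, 2% milk, 0.02% Triton X-100, 1 mM DTT, 0.2 mg/mL BSA and 0.4 mg/ml salmon testes DNA. Antibodies against each partner (one per run) detected bound dimers, and fluorescence scans were regression-normalized. Binding z-scores take the random background probes as reference.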

[2] = test system: LXRa:RXRa (NR concentration 270 nM, RXRa partner concentration 90 nM)
Procedure, shortened: as §1

[3] = test system: LXRa homodimer (NR concentration 270 nM)
Procedure, shortened: as §1

[4] = test system: LXRb:RXRa (NR concentration 270 nM, RXRa partner concentration 90 nM)
Procedure, shortened: as §1

[5] = test system: LXRb homodimer (NR concentration 270 nM)
Procedure, shortened: as §1

[6] = test system: PPARa:RXRa (NR concentration 270 nM, RXRa partner concentration 90 nM)
Procedure, shortened: as §1

[7] = test system: PPARg:RXRa (NR concentration 180 nM, RXRa partner concentration 90 nM)
Procedure, shortened: as §1

[8] = test system: PPARg:RXRa 270nM:90nM, anti-RXR (NR concentration 270 nM, RXRa partner concentration 90 nM)
Procedure, shortened: as §1

[9] = test system: PPARg:RXRa 30nM:10nM, anti-RXR (NR concentration 30 nM, RXRa partner concentration 10 nM)
Procedure, shortened: as §1

[10] = test system: PPARg:RXRa 90nM:30nM, anti-RXR (NR concentration 90 nM, RXRa partner concentration 30 nM)
Procedure, shortened: as §1

[11] = test system: PPARg:RXRa DBDmut IVT, anti-RXR (DBD mutation: RXRa K156A/R161A, NR concentration 270 nM, RXRa partner concentration 90 nM)
Procedure, shortened: as §1

[12] = test system: PPARg:RXRa IVT, anti-PPARg (NR concentration 270 nM, RXRa partner concentration 90 nM)
Procedure, shortened: as §1

[13] = test system: PPARg DBDmut:RXRa IVT, anti-PPARg (DBD mutation: PPARg1 K132A/R137A, NR concentration 270 nM, RXRa partner concentration 90 nM)
Procedure, shortened: as §1

[14] = test system: PPARg DBDmut IVT, anti-PPARg (DBD mutation: PPARg1 K132A/R137A, NR concentration 270 nM)
Procedure, shortened: as §1

[15] = test system: PPARg homodimer (NR concentration 180 nM)
Procedure, shortened: as §1

[16] = test system: PXR homodimer (NR concentration 270 nM)
Procedure, shortened: as §1

[17] = test system: RARa:RXR (NR concentration 270 nM, RXRa partner concentration 90 nM)
Procedure, shortened: as §1

[18] = test system: RARa homodimer (NR concentration 270 nM)
Procedure, shortened: as §1

[19] = test system: RARb:RXRa (NR concentration 270 nM, RXRa partner concentration 90 nM)
Procedure, shortened: as §1

[20] = test system: PXR:RXRa (NR concentration 270 nM, RXRa partner concentration 90 nM)
Procedure, shortened: as §1

Sequence	PBM binding z-score [1]	PBM binding z-score [2]	PBM binding z-score [3]	PBM binding z-score [4]	PBM binding z-score [5]	PBM binding z-score [6]	PBM binding z-score [7]	PBM binding z-score [8]	PBM binding z-score [9]	PBM binding z-score [10]	PBM binding z-score [11]	PBM binding z-score [12]	PBM binding z-score [13]	PBM binding z-score [14]	PBM binding z-score [15]	PBM binding z-score [16]	PBM binding z-score [17]	PBM binding z-score [18]	PBM binding z-score [19]	PBM binding z-score [20]
GATAAAGGGTCAGCTAGAGGCCAGAGTATGGAAA	5.39	3.97	0.0664	3.27	0.0558	5.06	4.3	4.76	2.03	3.31	2.27	2.89	0.542	-0.0188	3.27	-0.0592	4.78	1.02	5.21	
CGTCTAAGTTCAAGGTAACGTAACAGAAAGCAGC	4.08	3.47	1.01	2.01	0.51	3.18	1.39	2.11	0.885	1.69	0.796	1.09	0.251	0.258	1.64	2.9	2.09	0.625	3.79	
AATACAGGGTCACTAGGCCAGAGTGGGTACGAAT	5.94	5.03	0.964	3.77	0.863	5.69	8.11	6.63	3.08	5.4	3.88	5.89	2.29	2.32	2.94	0.0148	4.01	0.459	4.03	
CGTCCAAGGTCATAGGAGGTCACTGAAGACAGAT	7.73	7.6	6.16	6.62	1.26	6.26	6.52	6.6	3.16	5.31	3.85	5.27	1.24	1.12	5.21	6.78		3.25	5.39	7.29
TTACAAAGGTGAAAGGTCGTTGATGCACGCCTTG	5.91	4.66	0.507	4.08	-0.0513	6.21	9.23	8.27	8.34	8.62	3.36	5.57	1.51	1.12	2.94	0.77		0.833	4.25	5.11
TAGCCTAGGTCACGGGCCAGTATACCACGCGAAC	5.68	4.12	0.223	3.33	-0.137	5.41	5.67	4.7	1.91	3.23	2.44	5.21	0.69	0.437	1.4	-0.694		0.351	4.59	2.28
CAGACTAGGTCAAAGGTCAAAGTCGAGCCAACCA	8.06	6.96	4.82	7.09	2.54	7.49	13.9	10.9	13.4	13.3	7.65	8.8	3.31	3.18	5.71	1.95		2.03	5.64	7.16
CGTCCAAGGTAAGAGAGGTCAGTGAATGCCGAGT	1.6	2.42	1.66	1.72	-0.936	2.53	0.401	1.2	-0.312	0.249	0.589	0.75	-1.12	-1.45	1.77	1.61	3.12	0.562		
CCTACTGGGCCAAAGGTCAGTGATTCCAATGCTC	2.78	2.95	1.1	3.34	-0.252	6.01	11.7	10.2	9.62	12.5	4.94	6.5	0.904	-0.864	4.06	0.00567		1.82	4.1	3.49
TAGCCTAGGTCATTCAGGGGTCAGTATAGAAAGC	5.8	5.2	3.94	5.72	2.32	5.18	4.13	4.56	1.78	3.3	2.45	3.97	1.25	0.527	9.82	1.35		2.26	4.81	5.72
CGTCCAAGGTCAAGCTCAGTGAAAGAGACTCGAA	7.44	5.54	0.428	3.91	0.539	5.75	5.25	5.77	1.89	4.21	3.71	3.76	0.736	0.448	3.54	0.3		0.572	5.27	3.92
GCTAGTAGGTCAGTAAAAGGTCACACACCGGTCG	4.98	5.45	5.31	5.01	1.21	5.55	7.3	6.72	4.43	6.42	7.2	7.29	3.2	3.78	6.95	1.43		2.9	5.4	5.97
ATATGTAGGTTACATCCGAGTCATTCAGGCTATG	0.413	1.95	0.304	0.957	0.682	3.1	5.14	4.01	1.78	3.1	6.76	7.07	4.51	3.39	0.982	0.05	0.757	0.574	0.973	
CAAACTAGGTCACCGGGAGGTCAAAGTCCGCATG	6.46	6.26	6.39	5.87	1.73	6.17	9.53	8	6.05	8.25	8.47	9.02	1.69	0.534	6.45	4.09	7.76	3.15	5.16	
CTCGAAAGGTCGTCCTCAGGTGAGTATACCAAAC	4.94	3.75	0.547	3.32	0.328	4.54	2.08	3.47	0.492	2.43	0.175	1.77	0.216	-0.144	1.94	0.134	4.1	-0.0286	3.8	
CCTTACGGGCCACGAGGTTATAGCACGACGAGCG	0.333	0.406	-0.158	0.202	-0.806	1.44	1.29	0.67	-0.315	0.471	0.97	1.16	-0.462	-1.1	0.126	-0.12	1.06	-0.0676	1.15	
